Hits are enriched below; roughly 12% of the tested compounds scored in any of these assays.
HP1b binding inh = inhibitors of HP1-beta chromodomain binding to methylated histone tails; P83916; AlphaScreen HP1-beta / biotin-H3K9me3 peptide binding; Potency, µM (top dose mostly 114 µM), for inactives: at the highest dose activity change, negative = inhibition, usual class: inhibitors; 0.56% of 390,000 active; note: nearly all actives have a fitted effect of over 70% in size
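Compound inhibition of the preformed complex between 50 nM HP1-beta and 50 nM biotinylated H3K9me3 peptide was read by AlphaScreen. Buffer was PBS pH 7.4 with 0.01% Tween-20. Incubations ran 30 min at room temperature, with 10 ug/mL donor/acceptor beads.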
G9a inh = inhibitors of human histone lysine methyltransferase G9a. G9a H3K9 monomethylation, AlphaScreen, 2 h. Potency, µM (doses to about 102 µM), for inactives: top-dose activity, negative = inhibition, most hits filed as inhibitors. 8.8% of 350,000 active. AID 504332; note: % is set by controls: 0 for no effect and ±100 for the full control effect; nearly all actives have a fitted effect of over 75% in size
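Methyltransferase reactions run at room temperature for 2 h (20 nM enzyme, 500 nM biotin-H3K9 peptide, 20 uM SAM) after a 15 min compound preincubation; product detected by AlphaScreen beads and anti-H3K9me1 antibody.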
PLK1 PBD block = PLK1 (human) polo-box domain binding inhibition; P53350; Potency, µM, inactives show max response, negative = inhibition, actives largely listed as inhibitors; 2.8% of 360,000 active; Plk1 PBD binding of FITC phosphopeptide, fluorescence polarization; note: series mostly up to about 57 µM; % is set by controls: 0 for no effect and ±100 for the full control effect; nearly all actives have a fitted effect of over 65% in size
BAZ2B block = blocks human BAZ2B | Q9UIF8 | AlphaScreen BAZ2B-H3K14Ac peptide displacement | Potency, µM (series often up to 114 µM), for inactives: at the top dose activity change, negative = inhibition, hits mostly inhibitors | 4.4% of 360,000 active; note: % is set by controls: 0 for no effect and ±100 for the full control effect; nearly all actives have a fitted effect of over 60% in size
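Multi-concentration screen (max 110 uM) measuring displacement of acetylated histone H3 peptide from BAZ2B by AlphaScreen, using 50 nM protein, 50 nM peptide and 10 ug/mL streptavidin donor plus Ni-chelate acceptor beads.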
JMJD2A Tudor inh = blocks the human JMJD2A Tudor domain | 4.4% of 390,000 active | AlphaScreen JMJD2A-Tudor / H3K4me3 peptide binding | Potency, µM (highest dose often 114 µM), for inactives: at the highest dose activity change, negative = inhibition, hits mostly inhibitors | O75164; note: % is set by controls: 0 for no effect and ±100 for the full control effect; nearly all actives have a fitted effect of over 50% in size
Target sequence (O75164 whole entry, looked up, the tested form may be a part): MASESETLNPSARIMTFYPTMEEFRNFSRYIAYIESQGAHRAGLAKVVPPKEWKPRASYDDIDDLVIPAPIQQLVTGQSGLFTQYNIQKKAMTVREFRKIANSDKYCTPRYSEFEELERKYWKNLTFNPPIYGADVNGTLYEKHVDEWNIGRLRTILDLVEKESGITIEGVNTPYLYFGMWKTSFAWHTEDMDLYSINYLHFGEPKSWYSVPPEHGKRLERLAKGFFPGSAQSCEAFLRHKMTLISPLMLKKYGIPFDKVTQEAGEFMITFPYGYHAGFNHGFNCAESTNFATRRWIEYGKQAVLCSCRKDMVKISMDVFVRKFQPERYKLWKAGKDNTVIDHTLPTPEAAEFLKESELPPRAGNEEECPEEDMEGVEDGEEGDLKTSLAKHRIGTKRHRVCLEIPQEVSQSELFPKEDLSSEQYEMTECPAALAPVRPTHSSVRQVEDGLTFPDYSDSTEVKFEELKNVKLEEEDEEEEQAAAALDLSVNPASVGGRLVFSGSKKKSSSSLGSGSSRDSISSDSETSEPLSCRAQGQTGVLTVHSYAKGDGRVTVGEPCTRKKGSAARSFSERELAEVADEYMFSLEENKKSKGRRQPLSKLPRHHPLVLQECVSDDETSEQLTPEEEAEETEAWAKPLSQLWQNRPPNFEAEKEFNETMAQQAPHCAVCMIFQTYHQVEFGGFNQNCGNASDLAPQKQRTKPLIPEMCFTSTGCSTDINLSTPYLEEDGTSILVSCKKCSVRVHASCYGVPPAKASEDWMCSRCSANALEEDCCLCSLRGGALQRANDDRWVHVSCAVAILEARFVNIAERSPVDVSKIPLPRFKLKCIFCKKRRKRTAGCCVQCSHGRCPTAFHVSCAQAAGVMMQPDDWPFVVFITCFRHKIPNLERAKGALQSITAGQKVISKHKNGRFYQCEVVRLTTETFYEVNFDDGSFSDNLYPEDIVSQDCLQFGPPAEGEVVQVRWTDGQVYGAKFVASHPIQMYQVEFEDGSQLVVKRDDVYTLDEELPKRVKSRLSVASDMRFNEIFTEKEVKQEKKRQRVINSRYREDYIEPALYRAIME
Sfp PPTase inh = blocks B. subtilis Sfp PPTase activity; Potency, µM, for inactives: largest response in the series, negative = inhibition, actives largely listed as inhibitors; Biochemical Sfp PPTase activity, qHTS; AID 1490; 3.5% of 310,000 active;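 note: the enzyme is Sfp with the accession as filed and its product quenches rhodamine fluorescence; 0% = enzyme reaction without inhibitor and -100% = no enzyme wells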
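Reaction rates are the 30-min fluorescence difference (ex 525, em 598 nm) in wells containing 15 nM Sfp, 5 uM rhodamine-CoA and 12.5 uM BHQ-2-YbbR at pH 7.6 with 10 mM MgCl2.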
* = called active by the depositor; [ ] = another dose, or the depositor's remark. Calls come from the whole dose curve; as a rule, active = well fitted curve in the direction sought with a large enough effect; inconclusive = small, poorly fitted or top-dose-only effect, or another doubt; inactive = no such curve, though single readings can be large; an effect the other way counts as inactive or inconclusive. Potency is the fitted concentration of half-maximal effect.

`O=C(O)c1ccccc1SC1CC(=O)N(c2ccc3c(c2)OCO3)C1=O` (stereo not given) gave HP1b binding inh 6%, G9a inh 1.6µM*, PLK1 PBD block -19%, BAZ2B block -29%, JMJD2A Tudor inh -29% and Sfp PPTase inh 50µM*.
Screening Cc1oc(-c2ccc(Cl)cc2)nc1CN1CCCC(C(=O)NCCc2ccc(Cl)cc2)C1 (stereo not given) returned HP1b binding inh 9%, G9a inh inconclusive, BAZ2B block -34% and JMJD2A Tudor inh inconclusive.
Screening CC1CCC(NC(=O)c2ccc(/C=C3\Oc4ccccc4N(C)C3=O)cc2)CC1 (stereo not given) returned G9a inh -6%, BAZ2B block 11% and Sfp PPTase inh -2%.
For CN(C(=O)c1cc(S(=O)(=O)N2CCOCC2)cs1)c1ccccc1 the results were HP1b binding inh 22%, G9a inh 65%, PLK1 PBD block 2%, BAZ2B block -14%, JMJD2A Tudor inh -7% and Sfp PPTase inh 16%.
`Cc1cc(C)n2nc(SCC(=O)Nc3c(C)n(C)n(-c4ccccc4)c3=O)nc2n1` gave HP1b binding inh 15%, G9a inh 45µM*, PLK1 PBD block 2%, BAZ2B block inconclusive, JMJD2A Tudor inh 18% and Sfp PPTase inh 6%.
For COc1cc(/C=C2\SC(=S)N(c3cccnc3)C2=O)ccc1O the results were HP1b binding inh 34%, G9a inh -49%[59 µM], PLK1 PBD block -28%, BAZ2B block inconclusive, JMJD2A Tudor inh -31% and Sfp PPTase inh -25%.
For CC(=O)O[C@@H]1[C@@H](O)CN[C@@H]1Cc1ccccc1 the results were HP1b binding inh 7%, JMJD2A Tudor inh -16% and Sfp PPTase inh -9%.
O=[N+]([O-])c1cc([N+](=O)[O-])c(Oc2c(Cl)cccc2Cl)cc1NN1CCCCC1 was read as HP1b binding inh inconclusive, G9a inh 25µM*, PLK1 PBD block -14%, BAZ2B block inconclusive, JMJD2A Tudor inh inconclusive and Sfp PPTase inh 8%.
`COc1ccc(-c2csc3ncnc(N4CCN(c5ccccc5)CC4)c23)cc1` gave HP1b binding inh -7%, G9a inh 71µM*, PLK1 PBD block -9%, BAZ2B block inconclusive, JMJD2A Tudor inh inconclusive and Sfp PPTase inh 16%.
Screening Cc1cccc(CN2CCc3c([nH]c4ccccc34)C2)c1 returned HP1b binding inh 45µM*, G9a inh 45µM*, PLK1 PBD block -14%, BAZ2B block 50µM*, JMJD2A Tudor inh 20µM* and Sfp PPTase inh -9%.
`Cc1ccc(S(=O)(=O)Nc2ccc(Nc3nccn4c(-c5cccc(OC(F)(F)F)c5)cnc34)cc2)cc1` gave PLK1 PBD block -2%.
O=C(CSc1ccccc1C(=O)O)NCc1ccco1 was read as HP1b binding inh 37%, G9a inh 59%[59 µM], PLK1 PBD block -8%, BAZ2B block inconclusive, JMJD2A Tudor inh -3% and Sfp PPTase inh 17%.
`COc1ccc(CNC(=O)CC(c2ccc(OC)c(OC)c2)N2Cc3ccccc3C2=O)cc1` (stereo not given) gave HP1b binding inh 27%, G9a inh 15%[59 µM], BAZ2B block 1% and JMJD2A Tudor inh -21%.
Cc1ccc(NC(=O)CC2SC3=NCCN3C2=O)cc1 (stereo not given) was read as HP1b binding inh 37%, G9a inh 7.1µM*, PLK1 PBD block -5%, BAZ2B block -6%, JMJD2A Tudor inh -10% and Sfp PPTase inh 71µM*.
`O=C(O)c1cccc(-n2cccc2/C=C2\NC(=O)N(Cc3ccc(F)cc3)C2=O)c1` gave HP1b binding inh 79µM*, G9a inh 22µM*, PLK1 PBD block inconclusive, BAZ2B block 50µM*, JMJD2A Tudor inh 56µM* and Sfp PPTase inh -25%.
O=c1ccc(N=Nc2ccccc2)ccc1O was read as HP1b binding inh inconclusive, G9a inh 45µM*, PLK1 PBD block -20%, BAZ2B block 11µM*, JMJD2A Tudor inh 50µM* and Sfp PPTase inh -10%.
`COc1ccc(C(=O)c2ccc(CC#N)s2)cc1` gave HP1b binding inh -11%, G9a inh inconclusive, PLK1 PBD block 1%, BAZ2B block inconclusive, JMJD2A Tudor inh 79µM* and Sfp PPTase inh 0%.
Screening CCC(C)CN1C(=O)CSCC1(C)C(=O)NC(C)C (stereo not given) returned PLK1 PBD block -6%.
`O=C1/C(=C/c2ccc(O)c(O)c2)SC(=S)N1Nc1ccccc1` gave HP1b binding inh 7.1µM*, G9a inh 10µM*, PLK1 PBD block 8%, BAZ2B block 3.5µM*, JMJD2A Tudor inh 10µM* and Sfp PPTase inh -8%.
Screening CCCC[n+]1c(-c2ccc(Cl)cc2Cl)csc1Nc1ccccc1 returned HP1b binding inh inconclusive, G9a inh 11µM*, PLK1 PBD block -7%, BAZ2B block 13µM*, JMJD2A Tudor inh 71µM* and Sfp PPTase inh -2%.
Screening CCN1N=C(C)C=C(c2ccccc2)n2c1nc1ccccc12 returned HP1b binding inh 25%, G9a inh 79µM*, PLK1 PBD block -4%, BAZ2B block -17%, JMJD2A Tudor inh -12% and Sfp PPTase inh 14%.
For Cc1ccc(N2C(=O)CC(Sc3ccccc3C(=O)O)C2=O)cc1 (stereo not given) the results were HP1b binding inh 40%, G9a inh inconclusive, PLK1 PBD block -3%, BAZ2B block -7%, JMJD2A Tudor inh inconclusive and Sfp PPTase inh inconclusive.
Screening O=C(c1cccnc1)N1CCN(Cc2cccc(Br)c2)CC1 returned HP1b binding inh 50µM*, G9a inh 13µM*, PLK1 PBD block 0%, BAZ2B block 19%, JMJD2A Tudor inh 3.5µM* and Sfp PPTase inh 89µM*.
Screening COC(=O)[C@@H]1CC[C@H](C)[C@@H](c2ccc(C)cc2)N1C(=O)c1ccc(/C=N\O[C@@H](C)c2cc(-c3c(C)cc(C)cc3C)no2)cc1 returned Sfp PPTase inh -14%.
Screening Cc1ccc(-c2n[nH]c(=S)n2/N=C/c2sccc2C)cc1 returned HP1b binding inh 7%, G9a inh 0.63µM*, PLK1 PBD block -12%, BAZ2B block -13%, JMJD2A Tudor inh -22% and Sfp PPTase inh -6%.
Screening CN1CCc2cc(Cl)c(O)cc2[C@@H](c2ccccc2)C1 returned HP1b binding inh 4%, G9a inh -32%[59 µM], PLK1 PBD block -4%, BAZ2B block -8%, JMJD2A Tudor inh -18% and Sfp PPTase inh 14%.

Assay outcomes: PubChem, National Center for Advancing Translational Sciences (NCATS)
